Molecules are shown by their SMILES. Compounds without any hit were thinned out: in the full panel of roughly 83,000, 20% have a hit.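 Negative percent growth values reflect cell death: -40 means 40% of the cells present at the start died, and -100 means all died.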 Activity calls are given as the source filed them. Rule for the calls: active = growth percent below 10; inactive = the rest.

The assay relates to T-47D breast. Nature of the assay: NCI-60 one-dose screen, 48 h (100 = growth as untreated, 0 = no growth, -100 = all killed). To be noted: 10 µM.
Take `Nc1nc(Nc2ccc(Cl)cc2)n(Cc2cccc(Br)c2)n1`: the growth was 15.1% (inactive). The same measure for `COc1ccc(N(C)c2cc(C#N)nc3ccccc23)cc1N`: 20.8% (inactive). Consider `CCOc1ccc(Nc2nc3ccccc3nc2Nc2ccc(OCC)cc2)cc1`, for which the growth was 32.1% (inactive). Regarding `NS(=O)(=O)c1ccc(NC(=O)CSc2ccc(-c3ccccc3)nn2)c(Br)c1`, the growth is 37.4% (inactive). With `COc1ccc(OC)c(/C=N/NC(=O)c2ccc3nc(-c4ccc(Cl)cc4)[nH]c3c2)c1`, the growth was 38.2% (inactive). For the compound `N#Cc1c(NC(=O)c2ccc(C(F)(F)F)cc2)sc2c1CCC(=O)C2`, the growth is -36.9% (active). As to `COc1ccc(-c2cc(-c3cc(C(=O)c4ccc(Br)cc4)n4ccc(C)cc34)nc(N)c2C#N)cc1`, the growth was 82.8% (inactive). Regarding `CN1C(=O)N(C)C2SC(N/N=C/c3cccs3)=NC21` (stereo not drawn), the growth is 21.7% (inactive).

Consider `CN1CCN(Cc2ccc(NC(=O)c3cncc(C#Cc4cnc5ccc(N[C@@H]6CCOC6)nn45)c3)cc2C(F)(F)F)CC1`, for which the growth is -63.2% (active). Regarding `COc1cc(C2CC(c3ccc(C)cc3)=Nc3c(N)nc(N)nc3N2)ccc1Oc1nc(Nc2ccc(F)cc2)nc(N(C)C)n1` (stereo not drawn), the growth was 64.5% (inactive). As to `CC1=C2C(=C[C@@](C)(CO)[C@@H]2O)/C(=N\N)[C@](C)(O)C12CC2`, the growth is -11.8% (active). The same measure for `Cc1ccc(NCC(=O)Nn2c(COc3ccccc3)nc3ccccc3c2=O)cc1`: 82.6% (inactive); for `CN1C(=O)/C(=C/c2nccs2)SC1=S`: 45.9% (inactive); for `Cc1ccc2nc(-c3ccc(-c4nnc(SCC(=O)Nc5ccc(Cl)cc5)o4)cc3)[nH]c2c1`: 65.1% (inactive). As for `O=C1Nc2cc(Cl)ccc2/C1=C/c1cccc(OCc2ccccc2)c1`, the growth is 14.7% (inactive). The same measure for `CCOc1ccc(/C=N/NC(=O)Cn2nc(Cc3ccccc3)c3onc(C)c3c2=O)cc1`: 44.9% (inactive); for `O=C(CSc1nnc(-c2c[nH]c3ccccc23)n1-c1ccccc1)Nc1ccc(C(=O)/C=C/c2ccc(Cl)cc2)cc1`: 40.3% (inactive). With `Oc1ccc(/C=C2\CCCc3cc4ccc(O)cc4[o+]c32)c(O)c1`, the growth is 18.3% (inactive). For `CCCSc1nc(NC2CC2)c(C#N)c(-c2ccc(OC)cc2)n1`, the growth is 88.8% (inactive). The same measure for `COc1ccc(/C=C/C(=O)c2ccc(NC(=O)CN3C(=O)NC(C)(c4ccccc4)C3=O)cc2)cc1` (stereo not drawn): 38.6% (inactive). With `Brc1ccc(/C=N/Nc2ncnc3sc4c(c23)CCN(Cc2ccccc2)C4)cc1`, the growth is 91.6% (inactive). With `CC1(c2ccccc2)NC(=O)N(CC(=O)Nc2ccc(C(=O)/C=C/C=C/c3ccccc3)cc2)C1=O` (stereo not drawn), the growth is 17% (inactive). In the case of `O=C(c1ccc(Cl)cc1)C1[C@H](c2ccccc2Br)[C@@H](c2ccccc2)NC12C(=O)Nc1ccc(Cl)cc12` (stereo partly drawn), the growth is 22% (inactive). As for `COc1ccc2nc(Cl)c(-c3cc(-c4ccccc4)nc(=S)[nH]3)cc2c1`, the growth is 76.4% (inactive).

Regarding `CC(=O)Oc1ccccc1C(=O)Oc1ccc(C(=O)/C=C/c2ccncc2)cc1`, the growth was 54.9% (inactive). Regarding `c1ccc(C(=C(c2ccc(OCCN3CCCCC3)cc2)c2ccc(OCCN3CCCCC3)cc2)C2CCCC2)cc1`, the growth was -1.48% (active). As for `CCCCSc1nc(Nc2ccc(/C(C)=N/NC(N)=S)cc2)c(C#N)c(-c2ccc(OC)cc2)n1`, the growth is 67.2% (inactive). Consider `COc1ccc(C(=O)Nc2ccc(-c3ccc4c(c3)NC(=O)/C4=C\c3ccc[nH]3)cc2)cc1`, for which the growth was 14.5% (inactive). For `COc1cccc(/C=C2\N=C(C)N(CCc3ccc(S(N)(=O)=O)cc3)C2=O)c1`, the growth was 97.3% (inactive). The same measure for `COc1ccc(-c2nc(-c3ccccc3)c(-c3ccccc3)n2-c2ccc(S(=O)(=O)Nc3ncccn3)cc2)cc1OC`: 43.1% (inactive); for `Cc1ccc(F)cc1N/C=c1\s/c(=C(\C#N)C(=O)Nc2ccccc2)n(-c2ccccc2)c1=O`: 76.7% (inactive). On to `CC1(c2ccccc2)NC(=O)N(CC(=O)Nc2ccc(C(=O)/C=C/c3ccccc3)cc2)C1=O` (stereo not drawn), for which the growth is 18.3% (inactive). Under `COc1ccc(N2N=C(c3ccc4c(c3)OCCO4)CC2c2cccc(NC(=O)CCCNS(=O)(=O)c3ccc(F)cc3)c2)cc1` (stereo not drawn) stands 63.3% (inactive). For the compound `Cc1ccc(S(=O)(=O)c2nc(-c3ccccc3)oc2S(=O)(=O)CC(=O)N2CCCC2)cc1`, the growth is -70.4% (active). Take `Cn1cc(/C=N/Nc2cccc(Cl)n2)c2ccccc21`: the growth was 47.2% (inactive). Take `CN(C)c1ccc(/C=C/C(=O)c2ccc(NC(=O)CN3C(=O)NC(C)(c4ccccc4)C3=O)cc2)cc1` (stereo not drawn): the growth was 22.1% (inactive). The same measure for `O=C1N/C(=N\c2nccs2)S/C1=C\c1cccs1`: 22.5% (inactive). Regarding `O=C(c1ccc(O)cc1)C1[C@H](c2ccccc2Br)[C@@H](c2ccccc2)NC12C(=O)Nc1ccc(Cl)cc12` (stereo partly drawn), the growth is 18.2% (inactive).

For the origin of these results see PubChem BioAssay (NCI).
